Reference: PubChem BioAssay (EPA / NIEHS)
Results filed as inconclusive are left out. Active and inactive are the calls of the source. The calls were made as follows, unless noted: active = hit-call score of the fitted dose curve at least 0.9, where 1 is the maximum; inactive = score below 0.9.

Legend:
[1] = read-out: E-selectin (Homo sapiens) (UniProt P16581); assay: BSK_3C_Eselectin: BioMAP Diversity Plus: 3C Assay for Eselectin Biomarker Activity (AID 2283015); conditions: primary human endothelial cells (HUVEC); actives raise or lower the signal
Procedure, shortened: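 HUVEC, 3C stimulation; compound exposure 24 h; E-selectin by ELISA; gain- or loss-of-signal fitted bidirectionally vs DMSO baseline.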

[2] = read-out: Monocyte Chemoattractant Protein-1 (MCP1), CCL2 (gene 6347); assay: BSK_3C_MCP1: BioMAP Diversity Plus: 3C Assay for Monocyte Chemoattractant Protein-1 (MCP1) Biomarker Activity (AID 2283017); conditions: primary human endothelial cells (HUVEC); actives raise or lower the signal
Procedure, shortened: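 HUVEC, 3C system; 24 h chemical exposure; MCP-1 by ELISA; bidirectional curve fit vs DMSO baseline.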

[3] = read-out: Monocyte Chemoattractant Protein-1 (MCP1), CCL2 (gene 6347); assay: BSK_4H_MCP1: BioMAP Diversity Plus: 4H Assay for Monocyte Chemoattractant Protein-1 (MCP1) Biomarker Activity (AID 2283018); conditions: primary human endothelial cells (HUVEC); actives raise or lower the signal
Procedure, shortened: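 Primary human umbilical vein endothelium is exposed to chemical for 24 h before MCP-1 is assayed by ELISA. Concentration-response fitted bidirectionally relative to DMSO.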

[4] = read-out: Human Leukocyte Antigen - DR isotype (HLADR), HLA-DRA (gene 3122); assay: BSK_3C_HLADR: BioMAP Diversity Plus: 3C Assay for Human Leukocyte Antigen - DR isotype (HLADR) Biomarker Activity (AID 2283019); conditions: primary human endothelial cells (HUVEC); actives raise or lower the signal
Procedure, shortened: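 HUVEC, 3C stimulation, 24 h post-dose; HLA-DR by ELISA; bidirectional curve fit vs DMSO baseline; gain or loss of signal scored.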

[5] = read-out: Interleukin-8 (IL8), CXCL8 (gene 3576); assay: BSK_3C_IL8: BioMAP Diversity Plus: 3C Assay for Interleukin-8 (IL8) Biomarker Activity (AID 2283020); conditions: primary human endothelial cells (HUVEC); actives raise or lower the signal
Procedure, shortened: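 Using DMSO-treated wells as the baseline, bidirectional curve fitting was applied to ELISA-measured IL-8 from human umbilical vein endothelial cultures sampled 24 h after compound addition.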

[6] = read-out: Monokine induced gamma interferon (MIG), CXCL9 (gene 4283); assay: BSK_3C_MIG: BioMAP Diversity Plus: 3C Assay for Monokine induced gamma interferon (MIG) Biomarker Activity (AID 2283021); conditions: primary human endothelial cells (HUVEC); actives raise or lower the signal
Procedure, shortened: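 ELISA-measured MIG in dosed HUVEC 3C cultures at 24 h, analysed by bidirectional fitting with DMSO defining baseline activity.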

[7] = target: human Vitamin D Receptor (VDR), VDR (gene 7421) (UniProt P11473); assay: ATG_VDR_TRANS: Attagene TRANS-FACTORIAL HepG2 Assay for human Vitamin D Receptor (VDR) (AID 2283022; active = hit-call score of the fitted dose curve at least 0.9, where 1 is the maximum)
human Vitamin D Receptor (VDR), VDR (gene 7421), sequence (P11473 whole entry, looked up, the tested form may be a part): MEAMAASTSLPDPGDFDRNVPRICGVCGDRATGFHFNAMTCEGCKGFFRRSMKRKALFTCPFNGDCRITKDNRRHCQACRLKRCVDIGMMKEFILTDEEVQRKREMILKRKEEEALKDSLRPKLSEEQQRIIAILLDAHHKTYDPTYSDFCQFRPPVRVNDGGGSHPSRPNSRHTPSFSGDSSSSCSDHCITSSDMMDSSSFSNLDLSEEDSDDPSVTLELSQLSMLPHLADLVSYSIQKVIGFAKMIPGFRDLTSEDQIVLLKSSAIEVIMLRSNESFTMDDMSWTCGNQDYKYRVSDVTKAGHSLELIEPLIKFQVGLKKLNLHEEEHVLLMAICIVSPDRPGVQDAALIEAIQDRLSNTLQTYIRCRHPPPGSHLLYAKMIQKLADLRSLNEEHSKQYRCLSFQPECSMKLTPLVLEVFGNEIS
Procedure, shortened: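 RT-PCR/capillary electrophoresis read-out of reporter mRNA induction in transiently transfected HepG2; 24 h dosing; chimeric NR-Gal4 (TRANS format); gain-of-signal fit against DMSO baseline.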

[8] = BSK_3C_SRB: Viability Assessment in the BioMAP Diversity Plus: 3C Assay (AID 2283023); conditions: primary human endothelial cells (HUVEC);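 also: fitted both ways against DMSO so a hit may be signal rise or drop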
Procedure, shortened: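 HUVEC, 24 h post-dose; 10% TCA fix, 0.1% SRB stain, A560 nm. Bidirectional curve fit vs DMSO negative control.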

[9] = read-out: Matrix Metallopeptidase 1 (MMP1), MMP1 (gene 4312); assay: BSK_BE3C_MMP1: BioMAP Diversity Plus: BE3C Assay for Matrix Metallopeptidase 1 (MMP1) Biomarker Activity (AID 2283024); conditions: primary human bronchial epithelial cells; actives raise or lower the signal
Procedure, shortened: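 In this multiplexed primary-cell system, human bronchial epithelium received chemicals for 24 h before an ELISA for MMP1. Values reflect bidirectional fits normalised to the DMSO baseline.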

[10] = BSK_3C_Vis: BioMAP Diversity Plus: 3C Assay for Morphology Visualization (AID 2283025); conditions: primary human endothelial cells (HUVEC);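 also: fitted both ways so gain or loss versus DMSO counts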;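 as to AC50: light microscopy image of cell morphology used as background control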
Procedure, shortened: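 Light-microscopy morphology readout, 24 h exposure, human primary umbilical vein endothelium; analysed relative to DMSO with bidirectional fitting.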

[11] = read-out: Pselectin, SELP (gene 6403); assay: BSK_4H_Pselectin: BioMAP Diversity Plus: 4H Assay for Pselectin Biomarker Activity (AID 2283026); conditions: primary human endothelial cells (HUVEC); actives raise or lower the signal
Procedure, shortened: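 Bidirectional fits against DMSO gave the endpoint. Cells: primary human umbilical vein endothelium, chemical-treated for 24 h before ELISA detection of P-selectin.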

[12] = BSK_BE3C_SRB: Viability Assessment in the BioMAP Diversity Plus: BE3C Assay (AID 2283028); conditions: primary human bronchial epithelial cells
Procedure, shortened: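 Primary human bronchial epithelium; chemical dosing, 24 h; 10% TCA fix, 0.1% SRB stain, A560; bidirectional fit vs DMSO baseline.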

[13] = read-out: Thrombomodulin, THBD (gene 7056); assay: BSK_3C_Thrombomodulin: BioMAP Diversity Plus: 3C Assay for Thrombomodulin Biomarker Activity (AID 2283029); conditions: primary human endothelial cells (HUVEC); actives raise or lower the signal
Procedure, shortened: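 In a multiplexed primary-cell system, human umbilical vein endothelium received chemical and was assayed 24 h later for thrombomodulin by ELISA. Parallel cultures were SRB-stained (0.1% SRB after 10% TCA fixation, read at 560 nm) to flag cytotoxicity.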

[14] = read-out: Urokinase-type plasminogen activator receptor (uPAR), PLAUR (gene 5329); assay: BSK_4H_uPAR: BioMAP Diversity Plus: 4H Assay for Urokinase-type plasminogen activator receptor (uPAR) Biomarker Activity (AID 2283030); conditions: primary human endothelial cells (HUVEC); actives raise or lower the signal
Procedure, shortened: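 HUVEC, 24 h post-dose; uPAR by ELISA; bidirectional fit vs DMSO baseline.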

[15] = read-out: Vascular endothelial growth factor receptor 2 (Homo sapiens) (UniProt P35968); assay: BSK_4H_VEGFRII: BioMAP Diversity Plus: 4H Assay for Vascular endothelial growth factor receptor 2 (VEGFR2) Biomarker Activity (AID 2283031); conditions: primary human endothelial cells (HUVEC); actives raise or lower the signal;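 as to AC50: cell-surface VEGFR2 protein level quantified by ELISA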
Procedure, shortened: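 HUVEC (human primary), 4H system; 24 h post-dose; VEGFRII by ELISA; bidirectional curve fit vs DMSO baseline; gain or loss of signal scored.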

[16] = read-out: Human Leukocyte Antigen - DR isotype (HLADR), HLA-DRA (gene 3122); assay: BSK_BE3C_HLADR: BioMAP Diversity Plus: BE3C Assay for Human Leukocyte Antigen - DR isotype (HLADR) Biomarker Activity (AID 2283032); conditions: primary human bronchial epithelial cells; actives raise or lower the signal
Procedure, shortened: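 BioMAP BE3C format: human bronchial epithelium, 24 h compound treatment, ELISA detection of HLA-DR, with bidirectional analysis relative to DMSO.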

[17] = read-out: Vascular cell adhesion molecule 1 (VCAM1), VCAM1 (gene 7412); assay: BSK_4H_VCAM1: BioMAP Diversity Plus: 4H Assay for Vascular cell adhesion molecule 1 (VCAM1) Biomarker Activity (AID 2283033); conditions: primary human endothelial cells (HUVEC); actives raise or lower the signal
Procedure, shortened: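 In this human endothelial (HUVEC) system, biomarker ELISA was run 24 h after compound addition, and total protein in parallel wells was assessed by SRB at 560 nm; DMSO served as negative control.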

[18] = read-out: Interferon-gamma inducible Protein 10 (IP10), CXCL10 (gene 3627); assay: BSK_BE3C_IP10: BioMAP Diversity Plus: BE3C Assay for Interferon-gamma inducible Protein 10 (IP10) Biomarker Activity (AID 2283034); conditions: primary human bronchial epithelial cells; actives raise or lower the signal
Procedure, shortened: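 BE3C cells (human bronchial epithelial, primary); 24 h exposure; ELISA for IP-10; DMSO-referenced bidirectional fit.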

[19] = read-out: Interleukin-1 alpha (IL1a), IL1A (gene 3552); assay: BSK_BE3C_IL1a: BioMAP Diversity Plus: BE3C Assay for Interleukin-1 alpha (IL1a) Biomarker Activity (AID 2283016); conditions: primary human bronchial epithelial cells; actives raise or lower the signal
Procedure, shortened: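 Measured in human lung primary bronchial epithelial cells: IL-1a by ELISA at 24 h after dosing, with bidirectional fitting against DMSO.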

[20] = BSK_4H_SRB: Viability Assessment in the BioMAP Diversity Plus: 4H Assay (AID 2283027); conditions: primary human endothelial cells (HUVEC);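 also: cells exposed to compound for 24 h before staining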;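 as to AC50: curves fitted both ways versus DMSO so AC50 may be loss or gain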
Procedure, shortened: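 Cytotoxicity read-out in primary human endothelial cells: after 24 h compound exposure, cells were TCA-fixed (10%), stained with 0.1% SRB and absorbance taken at 560 nm. Values fitted in both directions relative to DMSO.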

Measured: AC50

E-selectin (Homo sapiens), sequence (P16581 whole entry, looked up): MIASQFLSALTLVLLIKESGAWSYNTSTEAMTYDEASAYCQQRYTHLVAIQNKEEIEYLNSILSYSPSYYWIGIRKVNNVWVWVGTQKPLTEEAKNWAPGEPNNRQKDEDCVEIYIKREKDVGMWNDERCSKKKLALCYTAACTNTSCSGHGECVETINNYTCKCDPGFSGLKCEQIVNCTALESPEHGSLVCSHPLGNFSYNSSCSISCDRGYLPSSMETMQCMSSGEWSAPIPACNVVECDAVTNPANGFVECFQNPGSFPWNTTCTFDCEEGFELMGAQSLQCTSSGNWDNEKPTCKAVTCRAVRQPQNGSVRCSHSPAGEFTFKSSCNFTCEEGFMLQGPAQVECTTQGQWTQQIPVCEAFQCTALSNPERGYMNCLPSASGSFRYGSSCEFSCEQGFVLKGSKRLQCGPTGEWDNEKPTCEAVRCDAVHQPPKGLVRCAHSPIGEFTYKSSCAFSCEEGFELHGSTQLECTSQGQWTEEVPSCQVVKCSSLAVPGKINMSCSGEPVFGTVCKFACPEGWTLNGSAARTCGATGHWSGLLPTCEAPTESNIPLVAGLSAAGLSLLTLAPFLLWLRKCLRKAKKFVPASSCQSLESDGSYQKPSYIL

Cc1ccc(N)cc1O
not listed: [19] | [20]
inactive: all other assays above

Oc1ccc2c(c1)-c1ccccc1C2
active: [8] 19.6 µM | [10] 39 µM | [20] 10.2 µM
not listed: [3] | [16]
inactive: all other assays above

CCNc1ccccc1
not listed: [3] | [10]
inactive: all other assays above

C[C@](N)(Cc1ccc(O)c(O)c1)C(=O)O
not listed: [3] | [10] | [16]
inactive: all other assays above

CC(C)=CCCC(C)=CC=O
not listed: [3] | [10] | [19] | [20]
inactive: all other assays above

O=C(NS(=O)(=O)/C=C/c1ccccc1)c1ccc(F)cc1Cl
active: [16] 6.15 µM
not listed: [3] | [7] | [10] | [19] | [20]
inactive: all other assays above

CC/C(=C\C(=N/O)C(N)=O)C(C)[N+](=O)[O-] (stereo not given)
active: [18] 29.8 µM
not listed: [3] | [10] | [19] | [20]
inactive: all other assays above

CC(C)c1cccc(C(C)C)c1N1C(=O)c2ccc(O)cc2C1=O
active: [1] 36.5 µM | [3] 4.76 µM | [4] 8.36 µM | [5] 4.86 µM | [8] 17.3 µM | [11] 8.54 µM | [20] 12.8 µM | [14] 14.6 µM | [15] 20 µM | [17] 29.4 µM | [18] 19.5 µM
inactive: [2] | [6] | [7] | [9] | [12] | [13]
